Assay outcomes deposited in PubChem BioAssay by Broad Institute.
Dyrk1A ADPGlo: blocks rat Dyrk1A kinase activity; actives 0.43% (n = 310,000); ADP-Glo luminescence, NFATc1 peptide; inhibition, % at 12.5 µM; Q63470
NSD2 HMT inh: inhibitors of human histone methyltransferase NSD2. O96028. NSD2 peptide methylation, AlphaScreen, 120 min. inhibition, % at 12.5 µM. actives 0.54% (n = 310,000). AID 743445
Target sequence (O96028 whole entry, looked up): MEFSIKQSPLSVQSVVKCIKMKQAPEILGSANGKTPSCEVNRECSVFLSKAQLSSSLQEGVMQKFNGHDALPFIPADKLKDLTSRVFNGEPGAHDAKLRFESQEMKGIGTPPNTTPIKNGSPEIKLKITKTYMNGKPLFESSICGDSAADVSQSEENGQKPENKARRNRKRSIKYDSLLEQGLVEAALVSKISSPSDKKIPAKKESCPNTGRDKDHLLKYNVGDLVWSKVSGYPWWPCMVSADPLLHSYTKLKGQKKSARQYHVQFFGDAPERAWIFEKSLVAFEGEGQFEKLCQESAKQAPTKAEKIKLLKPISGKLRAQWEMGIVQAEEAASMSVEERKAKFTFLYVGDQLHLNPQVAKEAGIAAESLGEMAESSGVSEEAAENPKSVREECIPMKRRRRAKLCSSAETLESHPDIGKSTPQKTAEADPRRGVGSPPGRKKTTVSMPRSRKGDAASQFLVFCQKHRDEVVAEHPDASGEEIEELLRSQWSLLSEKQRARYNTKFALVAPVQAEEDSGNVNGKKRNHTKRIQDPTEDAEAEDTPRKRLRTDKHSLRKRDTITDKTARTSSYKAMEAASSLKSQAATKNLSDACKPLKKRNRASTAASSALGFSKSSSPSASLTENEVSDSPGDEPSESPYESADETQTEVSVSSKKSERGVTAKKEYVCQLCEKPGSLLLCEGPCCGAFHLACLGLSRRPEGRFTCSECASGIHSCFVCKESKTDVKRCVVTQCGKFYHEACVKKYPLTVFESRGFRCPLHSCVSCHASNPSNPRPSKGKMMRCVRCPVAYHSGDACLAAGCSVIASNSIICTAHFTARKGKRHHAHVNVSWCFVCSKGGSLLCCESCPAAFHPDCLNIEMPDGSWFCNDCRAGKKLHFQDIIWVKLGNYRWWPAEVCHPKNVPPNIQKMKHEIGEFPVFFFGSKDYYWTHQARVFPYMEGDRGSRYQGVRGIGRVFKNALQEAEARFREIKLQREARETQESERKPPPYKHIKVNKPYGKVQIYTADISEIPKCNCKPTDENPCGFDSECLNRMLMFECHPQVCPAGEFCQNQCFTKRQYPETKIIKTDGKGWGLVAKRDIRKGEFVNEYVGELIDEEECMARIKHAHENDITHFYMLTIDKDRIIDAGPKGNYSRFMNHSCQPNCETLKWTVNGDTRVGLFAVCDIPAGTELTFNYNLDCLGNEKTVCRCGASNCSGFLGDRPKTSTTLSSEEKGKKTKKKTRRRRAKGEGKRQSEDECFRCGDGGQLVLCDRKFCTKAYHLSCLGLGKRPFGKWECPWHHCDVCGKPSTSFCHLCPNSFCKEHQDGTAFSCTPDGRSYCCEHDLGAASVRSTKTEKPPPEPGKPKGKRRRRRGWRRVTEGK
Wnt act: activates Wnt/beta-catenin signaling in a reporter cell assay | activator, plate reader | activation, % at 9.35 µM | actives 1.2% (n = 300,000); in the data active = activation above about 30%, passing the limit was not always enough
miR122 inh: blocks miR-122 activity in Huh7 sensor cells; Huh7 miR-122 Renilla luciferase sensor, 48 h; neutral wells = 0, positive control = 100; activation (reporter increase), % at 12.5 µM; actives 0.3% (n = 340,000);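 active = mean replicate activation score at least 90 and every replicate individually at or above 90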;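 also: higher luciferase means less miR-122 activity so hits act as miR-122 inhibitors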
MITF TRPM1 HTS: increases MITF-driven TRPM1 promoter luciferase signal. activation, % at 12.5 µM. actives 0.75% (n = 300,000). SK-MEL-5 TRPM1-promoter luciferase, 24 h; % of positive control, neutral wells = 0;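 active = mean activation of at least 80% with every replicate also reaching 80%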
INS-1E GSIS act: GLuc luminescence reporter in INS-1E cells, primary screen for activators of glucose-dependent secretion of insulin | INS-1E GLuc reporter insulin secretion, 2-3 h | activation, % at 16.6 µM | AID 743287 | actives 0.61% (n = 370,000);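 active = lowest replicate activation of at least 40%, so every replicate reaches that level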
Alpha artifact: interferes with AlphaScreen signal, flagging NSD2 false positives; shares compounds with NSD2 HMT inh; AlphaScreen artifact counterscreen, preloaded methylated H4 peptide; AC35, µM (titrated, usually from 10 µM); actives 9.4% (n = 1,500); call rule not given here
Hits are given with their value; 0 = inactive; - = not tested or not shown. A selection: hits, their analogues and other compounds. The true share with any hit is near 2.4%. Rule as the data show it, unless noted: active = inhibition above about 50%; inactive = the rest.

SMILES	Dyrk1A ADPGlo	NSD2 HMT inh	Wnt act	miR122 inh	MITF TRPM1 HTS	INS-1E GSIS act	Alpha artifact
C=CCC1CCCCC1=C(C#N)c1ccccc1 (centres undefined)	-	53.3	0	0	-	0	0
CCOC(=O)N1CCN(C2=Nc3cccc4cccc2c34)CC1	0	71	-	0	0	-	0
CC(C)NC(=O)Nc1cccc2c1O[C@H](CN(C)C(=O)NC1CCCCC1)[C@@H](C)CN([C@H](C)CO)C2=O	0	-	0	0	0	0	-
O=C1NC(NS(=O)(=O)c2ccccc2)(C(F)(F)F)C(=O)N1c1cccc(Cl)c1 (centres undefined)	0	96	0	0	0	0	0
CC(C)NC(=O)N[C@@H]1CC[C@@H](CCn2cc(-c3ccccc3)nn2)O[C@@H]1CO	-	-	-	-	-	0	-
COc1cc(OC)c([N+](=O)[O-])cc1/C=N/NC(=O)c1ccncc1	0	80.5	0	-	0	0	0
C=CCOCC(O)Cn1c(N2CCCC2)nc2c1c(=O)n(C)c(=O)n2C (centres undefined)	0	53	0	0	-	0	0
C[C@H](CO)N1C[C@H](C)[C@H](CN(C)C(=O)c2ccccn2)Oc2ncc(C3=CCCC3)cc2C1=O	-	-	-	0	-	0	-
O=C(NCc1ccco1)Nc1c(Cl)cc(Cl)cc1Cl	-	0	0	-	-	0	-
O=C(OCc1ccc([N+](=O)[O-])cc1)c1cc(=O)c2ccccc2o1	0	115.2	0	0	0	0	0
COc1cc2[nH]c(Cl)c([N+](=O)[O-])c2cc1OC	0	95	0	0	0	0	0
Cc1ccc(CN2CCSc3ccc(C(=O)NCCCN4CCN(C)CC4)cc32)cc1	0	0	0	-	0	0	-
Cc1ccc(C)c(NC(=S)Nc2cccc3cnccc23)c1	0	98	0	0	0	0	0
CCOc1ccc(CC2NCCc3cc(OCC)c(OCC)cc32)cc1OCC (centres undefined)	0	0	0	0	0	0	-
C[C@@H]1CN([C@@H](C)CO)C(=O)c2cc(NS(=O)(=O)c3cn(C)cn3)ccc2O[C@H]1CN(C)C(=O)Nc1ccc2c(c1)OCO2	-	-	-	0	-	0	-
Cc1ccc(NC(=O)CCN2CCN(C/C=C/c3ccccc3)CC2)cc1C	0	64	-	0	0	0	0
COc1ccc(F)cc1-c1cc(C(=O)Nc2cccnc2)[nH]n1	-	0	0	0	-	0	-
NCC[C@H]1CC[C@@H](NS(=O)(=O)Cc2ccccc2)[C@H](CO)O1	-	-	-	0	-	0	-
Cc1ccnc(-n2c(CCN3C(=O)c4ccccc4C3=O)nc3ccccc3c2=O)c1	0	52	0	0	-	0	0
Cc1ccc(Cl)cc1NC(=O)C1CCCC1	-	0	-	-	-	-	-
CCOc1ccc(S(=O)(=O)N2CCCC(C(=O)NCCN3CCOCC3)C2)cc1Cl (centres undefined)	0	83	0	0	0	0	0
CN(C)CCCNC(=O)C[C@@H]1CC[C@H]2[C@@H](COC[C@H](O)CN2Cc2cccc(Cl)c2)O1	-	-	-	0	-	0	-
COc1cc(NC(=O)CCn2c(=O)oc3ccccc32)cc(OC)c1OC	0	51	0	0	0	0	0
COc1ccc(CC2=CC(=O)c3ccccc3C2=O)cc1	0	54.6	0	0	0	0	0
Nn1cnnc1N/N=C/c1ccc(Cl)c([N+](=O)[O-])c1	0	116	0	-	0	0	0
SMILES	Dyrk1A ADPGlo	NSD2 HMT inh	Wnt act	miR122 inh	MITF TRPM1 HTS	INS-1E GSIS act	Alpha artifact
C[C@@H]1CN([C@H](C)CO)C(=O)c2cc(NS(=O)(=O)c3cccs3)ccc2O[C@@H]1CN(C)Cc1ccc2c(c1)OCO2	-	-	-	0	-	0	-
CN(c1ccc(C(=O)O)cc1)S(=O)(=O)c1ccccc1	0	52	0	0	0	-	0
O=[N+]([O-])c1cccc(NC(=S)N2CCOCC2)c1	0	85	0	-	0	0	0
CCCC(=O)Nc1ccc(C(=O)O)cc1NC(=O)CCC	0	72.3	0	0	0	-	0
C[C@H](CO)N1C[C@H](C)[C@@H](CN(C)Cc2ccc(C(F)(F)F)cc2)Oc2ccc(NC(=O)CCCN(C)C)cc2C1=O	-	-	-	0	-	0	-
O=C(Cc1c[nH]c2ccccc12)Nc1nccs1	0	0	0	0	0	-	-
Cc1ccc(S(C)=O)cc1-n1c(=O)n(Cc2ccccc2)c(=O)c2[nH]cnc21 (centres undefined)	0	0	0	-	0	0	-
O=[N+]([O-])c1ccc(N/N=C/c2cccs2)nc1	0	52	56	-	109	0	0
CCC(=O)Nc1ccc2c(c1)OC[C@H](C)N(Cc1ccncc1)C[C@@H](C)[C@H](OC)CN(C)C2=O	-	-	-	-	-	0	-
CSCC[C@H](NC(=O)[C@@H]1Cc2ccccc2CN1)C(=O)NC1CCCCC1	0	0	0	-	0	0	-
c1ccc(-c2nc(N3CCOCC3)c3ccccc3n2)nc1	0	64	-	0	0	-	0
COc1ccc(C(=O)Cn2nnc(-c3ccccc3F)n2)cc1	0	0	0	0	0	0	-
CC(C)n1c(NCc2nc3ccccc3n2C)nc2ccccc21	0	120	-	0	-	-	0
COC(=O)COc1ccc(S(=O)(=O)NCC2CCCO2)cc1Cl (centres undefined)	0	51	0	0	0	0	0
CC(C)C#Cc1cnc2c(c1)C(=O)N([C@@H](C)CO)C[C@@H](C)[C@@H](CN(C)C(=O)c1cccnc1)O2	-	-	-	0	-	0	-
CC/C(C)=N\N=C\c1c(O)n(CC)c2cc(C3=NNC(=O)CC3)ccc12	0	0	-	0	0	-	-
CN(C)c1ccc(C=NN2CCCCCC2)cc1	-	0	0	0	0	-	-
CCN(CC)CCCN=Cc1c(-c2ccccc2)[nH]n(-c2nc3ccccc3s2)c1=O	0	75.1	0	-	0	0	0
COc1ccccc1NC(=O)N1[C@@H]2CNC[C@H]1C2c1ccc(-c2ccccc2OC)cc1 (some centres undefined)	-	-	-	-	-	0	-
Cc1ccc(NC(=O)CCC(=O)OCC(F)(F)C(F)F)cc1	0	120.9	-	0	0	-	0
COc1ccc2c3c(n(C)c2c1)[C@H](CO)N(C(=O)Nc1ccc(F)cc1)CC31CCN(S(=O)(=O)c2cn(C)cn2)CC1	-	-	-	-	-	0	-
COc1ccc(/C=C/C(=O)OCC(=O)NCC2CCCO2)cc1 (centres undefined)	0	53.9	0	-	0	0	0
C[C@@H]1CN([C@@H](C)CO)C(=O)c2cc(NS(=O)(=O)c3ccccc3)ccc2O[C@H]1CN(C)Cc1ccccc1	-	-	-	0	-	0	-
CC(=O)Nc1cccc(C(=O)OCc2ccccc2)c1	0	57	-	0	-	-	0
O=C(CSc1nc2nn(-c3ccccc3)c(=O)c-2c2n1CCCCC2)c1ccc(O)c(O)c1	0	94	-	0	0	-	7.9µM
